Shown is part of a subset that was picked to be rich in hits.
BL2 CD40 inh = inhibitors of CD40-induced NF-kB signaling, primary screen, BL2 cells, luciferase reporter, single point | CD40L-induced, 4 h | inhibition, % at 10 µM | 83,000 tested, 0.94% active | AID 1053188, 2014;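 active = mean inhibition of at least 50% with a set share of replicates also reaching that level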;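 also: 0% = neutral control wells and 100% = IKK inhibitor VII at 50 µM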
The depositor's hits bear a star; [ ] = dose if it differs, or a comment.

How did C=CCN1[C@@H]2CN(C(=O)NC(C)C)C[C@H]1C2c1ccc(Br)cc1 (stereo partly drawn) do in these assays?
BL2 CD40 inh: 0.3

How did COc1cccc(-c2ccc3n(c2=O)C[C@@H]2[C@@H](CO)[C@H](C(=O)O)[C@H]3N2Cc2ccccc2F)c1 do in these assays?
BL2 CD40 inh: -3.4[25 µM]

What do the screens show for `O=C([C@H]1N[C@H]2c3cccc(=O)n3C[C@H]2[C@@H]1CO)N1CCCCC1`?
BL2 CD40 inh: 0.9[25 µM]

How did CC(=O)N1C[C@@H]2N[C@H](C1)C2c1ccccc1 (stereo partly drawn) do in these assays?
BL2 CD40 inh: -4.4

How did C[C@H](CO)N1C[C@H](C)[C@@H](CN(C)C(=O)Oc2ccccc2)OCc2ccccc2-c2c(n(C)c3ccccc23)C1=O do in these assays?
BL2 CD40 inh: 16.3

Results for O=C1NC(=O)c2c1c1c3ccccc3[nH]c1c1[nH]c3ccccc3c21 ?
BL2 CD40 inh: 69.4*[25 µM]

Results for COC(=O)[C@H]1[C@H](CO)[C@H]2Cn3c(ccc(-c4ccccc4F)c3=O)[C@@H]1N2C(C)=O ?
BL2 CD40 inh: 1.0[25 µM]

Results for CC1CC(C)(O)CC(C(O)CC2CC(=O)NC(=O)C2)C1=O (stereo not drawn) ?
BL2 CD40 inh: 95.7*

What do the screens show for `COc1ccc(OC(=O)N(C)C[C@H]2OCc3ccccc3-c3c(n(C)c4ccccc34)C(=O)N([C@@H](C)CO)C[C@@H]2C)cc1`?
BL2 CD40 inh: 14.6

How did N#Cc1ccc(-c2ccc([C@@H]3[C@H](CO)N4CCCCN(C(=O)Cc5ccccc5)C[C@@H]34)cc2)cc1 do in these assays?
BL2 CD40 inh: -3.3[25 µM]

Results for O=C(Cc1ccccn1)N1CCCCN2[C@H](C1)[C@@H](c1ccc(-c3ccccc3F)cc1)[C@@H]2CO ?
BL2 CD40 inh: 17.3[25 µM]

What do the screens show for `O=C1CNC[C@@H]2[C@H](c3ccc(Br)cc3)[C@@H](CO)N12`?
BL2 CD40 inh: -12.6[25 µM]

Results for CC=Cc1ccc2n(c1=O)C[C@H]1[C@H](CO)[C@@H](C(=O)OC)[C@@H]2N1C(=O)CC1CC1 (mixture of isomers) ?
BL2 CD40 inh: -1.9[25 µM]

Results for CN1C2CN(CC(F)(F)F)CC1C2c1ccc(Br)cc1 (stereo not drawn) ?
BL2 CD40 inh: -3.5
